Measured values reported in PubChem BioAssay (NCATS).
Results filed as inconclusive are left out. Calls of active or inactive are those of the source. Unless noted, the call rests on the fitted dose curve; in most records, active means well fitted curve in either direction with a large enough effect (not every such curve was filed as active); inconclusive means small, poorly fitted or top-dose-only effect, or another doubt; inactive means flat fitted curve, though single readings scatter.

Key:
[1] = AP1 Signaling Pathway (AID 357); settings: ME-180 AP-1-bla reporter, EGF-induced, beta-lactamase ratio, 5 h; at 17.2 µM (top of the series) unless noted;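 further: ME-180 reporter cells stimulated with EGF at its EC50 level; on the % scale 0 is the no-effect control and ±100 the full control effect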
In short: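 First, ME-180 AP-1-bla cells were cultured overnight at 37 °C in low-serum Opti-MEM. Next, titrated compounds with EC50 EGF were incubated 5 hours. Finally, CCF4 was added for 2.5 hours and the 460/530 nm ratio recorded.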

[2] = NFAT Signaling Pathway (AID 444); settings: Jurkat NFAT-bla M1, carbachol, beta-lactamase ratio, 5 h; at 17.2 µM (top of the series) unless noted;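 further: carbachol stimulus at about its EC50 of 1 µM final; on the % scale 0 is the no-effect control and ±100 the full control effect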
In short: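 Jurkat cells with NFAT-driven β-lactamase reporter and co-expressed M1 receptor, stimulated with carbachol (final 1 uM, ~EC50), compound titration, 5 h at 37 °C. CCF4 loaded 1 h at RT; 460/530 nm ratio gave %activity and AC50.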

[3] = Stat Signaling Pathway (AID 446); settings: ME-180 SIE beta-lactamase reporter, IL-6 stimulated, 5 h; at 17.2 µM (top of the series) unless noted;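 further: ME-180 cervical cancer cells given 40 pM IL-6 alongside compound; SIE-controlled beta-lactamase reporter measured as 460/530 nm FRET emission ratio; on the % scale 0 is the no-effect control and ±100 the full control effect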
In short: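 ME-180 cells carrying a SIE-driven beta-lactamase reporter are stimulated with 40 pM IL-6 for 5 h at 37C in the presence of compound. The 460/530 nm FRET substrate ratio is read after 2.5 h at RT. Data are normalised to 300 pM IL-6 and to 125 nM JAK inhibitor controls.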

[4] = biological target: Glucocorticoid receptor (Homo sapiens) (UniProt P04150); test: GR-GFP Redistribution (AID 450;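 active means compounds whose dose series gives a full or clear partial fitted curve of increased nuclear translocation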; further: potency means the concentration at half of the fitted maximal effect)
Sequence of Glucocorticoid receptor (Homo sapiens) (P04150 whole entry, looked up): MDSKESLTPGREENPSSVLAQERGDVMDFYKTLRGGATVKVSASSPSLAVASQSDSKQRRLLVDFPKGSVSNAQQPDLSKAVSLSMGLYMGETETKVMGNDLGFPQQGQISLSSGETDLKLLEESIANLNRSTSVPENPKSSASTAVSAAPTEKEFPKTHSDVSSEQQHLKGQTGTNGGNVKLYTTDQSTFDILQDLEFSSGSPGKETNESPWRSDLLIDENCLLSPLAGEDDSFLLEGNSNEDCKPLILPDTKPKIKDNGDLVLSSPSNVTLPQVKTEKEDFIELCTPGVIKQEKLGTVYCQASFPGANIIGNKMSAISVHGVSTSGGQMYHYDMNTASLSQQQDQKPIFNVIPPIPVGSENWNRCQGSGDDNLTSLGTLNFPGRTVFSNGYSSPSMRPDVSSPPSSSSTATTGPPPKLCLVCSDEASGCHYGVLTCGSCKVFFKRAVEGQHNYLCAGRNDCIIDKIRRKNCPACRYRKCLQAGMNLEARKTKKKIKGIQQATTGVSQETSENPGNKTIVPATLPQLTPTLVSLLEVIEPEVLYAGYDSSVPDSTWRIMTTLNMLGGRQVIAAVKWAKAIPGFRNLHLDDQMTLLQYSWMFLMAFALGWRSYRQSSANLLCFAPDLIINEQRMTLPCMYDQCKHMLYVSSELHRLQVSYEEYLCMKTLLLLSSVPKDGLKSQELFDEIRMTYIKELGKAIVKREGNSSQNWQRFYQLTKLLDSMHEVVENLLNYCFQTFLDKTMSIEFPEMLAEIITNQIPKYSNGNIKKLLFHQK

CCCC(CCC(=O)Nc1ccc(C(=O)OC)cc1)C(=O)O (stereo not drawn)
inactive: activity change, negative = inhibition [1] -9.55% | activity change, negative = inhibition [2] -16.6% | activity, negative = inhibition [3] 11.7% | Potency [4] > 20.6 µM

CCOC(=O)C1CCCN(c2nc3ccccc3nc2C(C#N)C(=O)OC(C)COC)C1 (stereo not drawn)
inactive: activity change, negative = inhibition [1] -5.69% | activity change, negative = inhibition [2] -5.6% | activity, negative = inhibition [3] -14.5% | Potency [4] > 20.6 µM

CCOC(=O)c1[nH]c2ccccc2c1N=CN(CC)CC
inactive: activity change, negative = inhibition [1] 9.2% | activity change, negative = inhibition [2] -19.2% | activity, negative = inhibition [3] -2.38% | Potency [4] > 20.6 µM

O=C(NCc1ccccn1)c1ccc(=O)oc1
inactive: activity change, negative = inhibition [1] 5.8% | activity change, negative = inhibition [2] -2.94% | activity, negative = inhibition [3] 8.81% | Potency [4] > 20.6 µM

COC(=O)CSc1nnc2n(-c3ccc(OC)cc3)c(=O)c3c4c(sc3n12)CCCCC4
inactive: activity change, negative = inhibition [1] -16% | activity change, negative = inhibition [2] -18.9% | activity, negative = inhibition [3] 5.65% | Potency [4] > 20.6 µM

NC(=O)CSc1c[nH]c2ccccc12
inactive: activity change, negative = inhibition [1] 2.78% | activity change, negative = inhibition [2] 0.963% | activity, negative = inhibition [3] -0.854% | Potency [4] > 20.6 µM

Cc1ccc2[nH]c3c(c2c1)CCCC3C(N)=O (stereo not drawn)
inactive: activity change, negative = inhibition [1] -5.19% | activity change, negative = inhibition [2] -1.59% | activity, negative = inhibition [3] 8.83% | Potency [4] > 20.6 µM

CCOc1cccc(-c2nn3c(-c4ccccn4)nnc3s2)c1
inactive: activity change, negative = inhibition [1] -15% | activity change, negative = inhibition [2] -14.4% | activity, negative = inhibition [3] -1.87% | Potency [4] > 20.6 µM

COc1cccc(C2=CC(c3ccccc3)n3ncnc3N2)c1 (stereo not drawn)
inactive: activity change, negative = inhibition [1] -21.4% | activity change, negative = inhibition [2] -15.1% | activity, negative = inhibition [3] -5.76% | Potency [4] > 20.6 µM

CN1CCN(CCCCC(=O)c2ccccc2)CC1
inactive: activity change, negative = inhibition [1] 16.6% | activity change, negative = inhibition [2] -15.1% | activity, negative = inhibition [3] 9.37% | Potency [4] > 20.6 µM

Cn1c(=O)[nH]c(=O)c2c1nc(Br)n2CCSc1nnnn1-c1ccccc1
inactive: activity change, negative = inhibition [1] -14.1% | activity change, negative = inhibition [2] 1.39% | activity, negative = inhibition [3] -8.23% | Potency [4] > 20.6 µM

Cc1ccc(C2C(C(=O)c3cc4ccccc4o3)=C(O)C(=O)N2CCCN(C)C)cc1 (stereo not drawn)
inactive: activity change, negative = inhibition [1] 4.95% | activity change, negative = inhibition [2] -2.86% | activity, negative = inhibition [3] 1.75% | Potency [4] > 20.6 µM

c1coc(-c2nnc3sc(C4CCCCC4)nn23)c1
inactive: activity change, negative = inhibition [1] -14.7% | activity change, negative = inhibition [2] -19.5% | activity, negative = inhibition [3] 6.55% | Potency [4] > 20.6 µM

Cc1cc(=O)oc2ccc(OCC(=O)N3CCc4ccccc43)cc12
inactive: activity change, negative = inhibition [1] 2.4% | activity change, negative = inhibition [2] -12% | activity, negative = inhibition [3] 11.2% | Potency [4] > 20.6 µM

Cc1cc(C)n(C(=O)CNC(=O)c2cccs2)n1
inactive: activity change, negative = inhibition [1] 10.9% | activity change, negative = inhibition [2] 3.15% | activity, negative = inhibition [3] 4.05% | Potency [4] > 20.6 µM

Cc1nc(=O)c(-c2ccccc2)c(C)n1-c1ccc(S(N)(=O)=O)cc1
inactive: activity change, negative = inhibition [1] 7.15% | activity change, negative = inhibition [2] -1.07% | activity, negative = inhibition [3] 7.76% | Potency [4] > 20.6 µM

CCCSc1nc(O)c(C2OC(=O)c3c2ccc(OC)c3OC)c(=O)n1C (stereo not drawn)
inactive: activity change, negative = inhibition [1] 17.4% | activity change, negative = inhibition [2] -4.09% | activity, negative = inhibition [3] 3.93% | Potency [4] > 20.6 µM

CC12CN3CC(=O)N4CC5(C)CN(CC(C)(C4)C5=O)C(=O)CN(C1)CC(C)(C3)C2=O
inactive: activity change, negative = inhibition [1] -1.13% | activity change, negative = inhibition [2] 2.81% | activity, negative = inhibition [3] 0.401% | Potency [4] > 20.6 µM

COc1ccc(-c2cc3nc4n(c(=O)c3s2)CCOC4)cc1
inactive: activity change, negative = inhibition [1] 18.4% | activity change, negative = inhibition [2] -10.1% | activity, negative = inhibition [3] 0.631% | Potency [4] > 20.6 µM

O=C(NCCc1ccccc1)/C(=N\O)c1ccccc1
inactive: activity change, negative = inhibition [1] -2.29% | activity change, negative = inhibition [2] 11.6% | activity, negative = inhibition [3] -3.56% | Potency [4] > 20.6 µM

CCOc1ccc2nc(NC(NC(=O)CC)(C(=O)OC)C(F)(F)F)sc2c1 (stereo not drawn)
inactive: activity change, negative = inhibition [1] -9.26% | activity change, negative = inhibition [2] 8.42% | activity, negative = inhibition [3] -8.24% | Potency [4] > 20.6 µM

Cc1ccc(C(=O)C2=C(O)C(=O)N(CCN3CCOCC3)C2c2ccccn2)o1 (stereo not drawn)
inactive: activity change, negative = inhibition [1] -1.65% | activity change, negative = inhibition [2] 8.69% | activity, negative = inhibition [3] 5.67% | Potency [4] > 20.6 µM

Cn1c(SCC(=O)NCc2ccccc2)nc2ccccc21
inactive: activity change, negative = inhibition [1] -0.959% | activity change, negative = inhibition [2] 1.73% | activity, negative = inhibition [3] 4.04% | Potency [4] > 20.6 µM

Clc1nc(-c2n[nH]nc2Cl)n[nH]1
inactive: activity change, negative = inhibition [1] 14.2% | activity change, negative = inhibition [2] -2.11% | activity, negative = inhibition [3] 5.38% | Potency [4] > 20.6 µM

NC(=O)C(c1ccccc1)C1CCCC1 (stereo not drawn)
inactive: activity change, negative = inhibition [1] -5.55% | activity change, negative = inhibition [2] 1.68% | activity, negative = inhibition [3] 15.2% | Potency [4] > 20.6 µM

CCCCc1c(C)nn(-c2nnc3c4ccccc4n(C)c3n2)c1C
inactive: activity change, negative = inhibition [1] -21.4% | activity change, negative = inhibition [2] -28.4% | activity, negative = inhibition [3] -8.34% | Potency [4] > 20.6 µM

Cn1c(OCc2ccc3c(c2)OCO3)nc2c1c(=O)n(Cc1cccc(Cl)c1)c(=O)n2C
inactive: activity change, negative = inhibition [1] -15.5% | activity change, negative = inhibition [2] 1.55% | activity, negative = inhibition [3] -6.64% | Potency [4] > 20.6 µM

CC1(C)Nc2ccc(O)cc2-c2c1ssc2=S
inactive: activity change, negative = inhibition [1] -3.5% | activity change, negative = inhibition [2] 19.6% | activity, negative = inhibition [3] -16.8% | Potency [4] > 20.6 µM

CCOC(=O)NC1(C(F)(F)F)C(=O)NC(C)=C1C#N (stereo not drawn)
inactive: activity change, negative = inhibition [1] 26.2% | activity change, negative = inhibition [2] -4.71% | activity, negative = inhibition [3] 1.98% | Potency [4] > 20.6 µM

CCOC(=O)c1[nH]c2ccc(OC)cc2c1C
inactive: activity change, negative = inhibition [1] -0.35% | activity change, negative = inhibition [2] -6.84% | activity, negative = inhibition [3] 6% | Potency [4] > 20.6 µM

O=C(CCN1CCc2ccccc21)c1ccc2c(c1)OCCO2
inactive: activity change, negative = inhibition [1] 7.14% | activity change, negative = inhibition [2] -15.2% | activity, negative = inhibition [3] 2.96% | Potency [4] > 20.6 µM

CCCCC(=O)NC(Nc1ccc(C)cn1)(C(=O)OCC)C(F)(F)F (stereo not drawn)
inactive: activity change, negative = inhibition [1] 6.8% | activity change, negative = inhibition [2] -3.17% | activity, negative = inhibition [3] -20.4% | Potency [4] > 20.6 µM

CC1(C)Cc2c(c(-c3ccccc3)nc(N3CCCC3)c2C(N)=O)CO1
inactive: activity change, negative = inhibition [1] 0.989% | activity change, negative = inhibition [2] -18.8% | activity, negative = inhibition [3] 0.41% | Potency [4] > 20.6 µM

COc1ccc(/C(O)=C2/C(=O)C(=O)N(CCCN(C)C)C2c2ccccc2)cc1OC (stereo not drawn)
inactive: activity change, negative = inhibition [1] -9.48% | activity change, negative = inhibition [2] -0.461% | activity, negative = inhibition [3] 8.71% | Potency [4] > 20.6 µM

COCCCn1c2nc3ccccc3nc2c2c(=O)n(-c3ccccc3OC)c(C)nc21
inactive: activity change, negative = inhibition [1] -7.38% | activity change, negative = inhibition [2] -8.29% | activity, negative = inhibition [3] 5.28% | Potency [4] > 20.6 µM

COc1cc(=O)[nH]c(=O)n1CC(=O)c1ccccc1
inactive: activity change, negative = inhibition [1] 1.4% | activity change, negative = inhibition [2] 3.25% | activity, negative = inhibition [3] 5.97% | Potency [4] > 20.6 µM

N/C(CCN1CCOCC1)=N/O
inactive: activity change, negative = inhibition [1] 18.7% | activity change, negative = inhibition [2] 2.54% | activity, negative = inhibition [3] -0.113% | Potency [4] > 20.6 µM

COc1ccc(/C(O)=C2/C(=O)C(=O)N(Cc3ccco3)C2c2cccs2)cc1 (stereo not drawn)
inactive: activity change, negative = inhibition [1] 7% | activity change, negative = inhibition [2] -13.1% | activity, negative = inhibition [3] -19.8% | Potency [4] > 20.6 µM

Cc1c(/C(O)=C2\C(=O)C(=O)N(CCN(C)C)C2c2cccnc2)cnn1-c1ccccc1 (stereo not drawn)
inactive: activity change, negative = inhibition [1] 1.75% | activity change, negative = inhibition [2] 9.15% | activity, negative = inhibition [3] 0.0911% | Potency [4] > 20.6 µM

CC(C)COc1nc2ccccc2nc1C(C#N)C(=O)NC1CCCCC1 (stereo not drawn)
inactive: activity change, negative = inhibition [1] -1.14% | activity change, negative = inhibition [2] 0.574% | activity, negative = inhibition [3] 5.36% | Potency [4] > 20.6 µM

O=C(NCc1ccccc1)c1ccc(=O)[nH]n1
inactive: activity change, negative = inhibition [1] 2.35% | activity change, negative = inhibition [2] -2.12% | activity, negative = inhibition [3] 5.54% | Potency [4] > 20.6 µM

CC1(C)CNC(=O)c2sc(N3CCOCC3)nc2C1
inactive: activity change, negative = inhibition [1] -10.8% | activity change, negative = inhibition [2] 26.7% | activity, negative = inhibition [3] 3.19% | Potency [4] > 20.6 µM

Cc1cc(=O)oc(C)c1C(=O)N1CCN(Cc2ccc3c(c2)OCO3)CC1
inactive: activity change, negative = inhibition [1] 6.44% | activity change, negative = inhibition [2] 17.1% | activity, negative = inhibition [3] 5.97% | Potency [4] > 20.6 µM

Cc1sccc1C1C(C#N)=C(N)SC(N)=C1C#N
inactive: activity change, negative = inhibition [1] -12.4% | activity change, negative = inhibition [2] 15% | activity, negative = inhibition [3] -25.4% | Potency [4] > 20.6 µM

CCCC1Cc2c(sc3nc(SC)nc(N)c23)CO1 (stereo not drawn)
inactive: activity change, negative = inhibition [1] -3.09% | activity change, negative = inhibition [2] -10.7% | activity, negative = inhibition [3] -1.16% | Potency [4] > 20.6 µM

COc1ccc(NC2CC(=O)N(C)C2=O)cc1 (stereo not drawn)
inactive: activity change, negative = inhibition [1] 9.53% | activity change, negative = inhibition [2] -9.34% | activity, negative = inhibition [3] 11.9% | Potency [4] > 20.6 µM

COc1ccc(NC(=O)Nc2cccc(C(=O)N3CCOCC3)c2)cc1OC
inactive: activity change, negative = inhibition [1] 3.36% | activity change, negative = inhibition [2] -1.43% | activity, negative = inhibition [3] 0.00442% | Potency [4] > 20.6 µM
